Results as given in PubChem BioAssay AID1159580 (chemical genetic matrix, 2015).
In all, about 5,500 compounds went through this assay and about 2,000 (36%) were called active. Not shown: some 18% with an inconclusive outcome. Rule as the data show it: active = normalized growth mostly below about 0.91 (no sharp cut-off); inconclusive = no clear call, values can overlap the other calls; inactive = mostly above about 0.92. This is one part of the list.

Assay: chemical genetic growth profiling, strain panel (AID 1159580);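 also: tested at 20 µM; growth read once vehicle control cultures reached saturation at 30 °C; 1 = growth at the plate median or of vehicle wells; lower values mean less growth of the strain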
Conditions: growth OD

Measured: normalized growth

CC(=O)Oc1ccc(C(c2ccc(OC(C)=O)cc2)c2ccccn2)cc1
inactive: S. cerevisiae deletion strains, locus YJR075W, strain HOC1, active compounds read low 0.978 | S. cerevisiae deletion strains, locus YKL009W, strain mrt4, active compounds read low 0.985 | S. cerevisiae deletion strains, locus YKL068W, active compounds read low 1 | S. cerevisiae deletion strains, locus YKL085W, strain MDH1 (second series), active compounds read low 0.986 | S. cerevisiae deletion strains, locus YKL085W, strain MDH1, active compounds read low 0.986 | S. cerevisiae deletion strains, locus YKL160W, strain elf1, active compounds read low 1.03 | S. cerevisiae deletion strains, locus YKL190W, strain CNB1, active compounds read low 0.989 | S. cerevisiae deletion strains, locus YKR001C, strain vps1, active compounds read low 0.984 | S. cerevisiae deletion strains, locus YKR026C, strain gcn3, active compounds read low 1.01 | S. cerevisiae deletion strains, locus YKR091W, strain srl3, active compounds read low 1.02 | S. cerevisiae deletion strains, locus YLL001W, strain dnm1, active compounds read low 1.01 | S. cerevisiae deletion strains, locus YLL026W, active compounds read low 1.02 | S. cerevisiae deletion strains, locus YLL041C, strain sdh2, active compounds read low 1.03 | S. cerevisiae deletion strains, locus YLR027C, strain aat2, active compounds read low 1.02 | S. cerevisiae deletion strains, locus YLR039C, strain RIC1, active compounds read low 0.986 | S. cerevisiae deletion strains, locus YLR058C, strain SHM2, active compounds read low 0.984 | S. cerevisiae deletion strains, locus YLR102C, strain apc9, active compounds read low 0.995 | S. cerevisiae deletion strains, locus YLR113W, strain HOG1, active compounds read low 0.953 | S. cerevisiae deletion strains, locus YLR221C, strain rsa3, active compounds read low 1.02 | S. cerevisiae deletion strains, locus YLR258W, strain gsy2, active compounds read low 1.03 | S. cerevisiae deletion strains, locus YLR262C, strain YPT6 (second series), active compounds read low 1.01 | S. cerevisiae deletion strains, locus YLR262C, strain YPT6, active compounds read low 0.969 | S. cerevisiae deletion strains, locus YLR268W, strain sec22, active compounds read low 0.992 | S. cerevisiae deletion strains, locus YLR320W, strain mms22, active compounds read low 1 | S. cerevisiae deletion strains, locus YLR330W, strain CHS5, active compounds read low 0.988 | S. cerevisiae deletion strains, locus YLR342W, strain FKS1 (second series), active compounds read low 1.02 | S. cerevisiae deletion strains, locus YLR342W, strain FKS1, active compounds read low 1.01 | S. cerevisiae deletion strains, locus YLR357W, strain rsc2, active compounds read low 1.08 | S. cerevisiae deletion strains, locus YLR370C, strain arc18, active compounds read low 1.03 | S. cerevisiae deletion strains, locus YLR371W, strain rom2, active compounds read low 0.983 | S. cerevisiae deletion strains, locus YLR384C, strain iki3, active compounds read low 1.02 | S. cerevisiae deletion strains, locus YLR418C, strain cdc73, active compounds read low 0.999 | S. cerevisiae deletion strains, locus YML016C, strain PPZ1, active compounds read low 0.981 | S. cerevisiae deletion strains, locus YML032C, strain rad52, active compounds read low 0.998 | S. cerevisiae deletion strains, locus YML120C, strain ndi1, active compounds read low 1 | S. cerevisiae deletion strains, locus YML124C, strain tub3, active compounds read low 0.992 | S. cerevisiae deletion strains, locus YMR058W, strain fet3, active compounds read low 1.01 | S. cerevisiae deletion strains, locus YMR078C, strain ctf18, active compounds read low 0.985 | S. cerevisiae deletion strains, locus YMR125W, strain sto1, active compounds read low 1.02 | S. cerevisiae deletion strains, locus YMR129W, active compounds read low 1.02 | S. cerevisiae deletion strains, locus YMR205C, strain PFK2, active compounds read low 0.985 | S. cerevisiae deletion strains, locus YMR223W, strain ubp8, active compounds read low 0.987 | S. cerevisiae deletion strains, locus YMR231W, strain pep5, active compounds read low 1.02 | S. cerevisiae deletion strains, locus YMR263W, strain SAP30, active compounds read low 0.963 | S. cerevisiae deletion strains, locus YMR307W, strain GAS1, active compounds read low 0.934 | S. cerevisiae deletion strains, locus YNL067W, strain RPL9B, active compounds read low 0.965 | S. cerevisiae deletion strains, locus YNL071W, strain lat1, active compounds read low 1.01 | S. cerevisiae deletion strains, locus YNL183C, strain NPR1, active compounds read low 0.928 | S. cerevisiae deletion strains, locus YNL209W, strain ssb2, active compounds read low 1 | S. cerevisiae deletion strains, locus YNL233W, strain BNI4, active compounds read low 0.971 | S. cerevisiae deletion strains, locus YNL248C, strain rpa49, active compounds read low 1.03 | S. cerevisiae deletion strains, locus YNL250W, strain rad50, active compounds read low 0.98 | S. cerevisiae deletion strains, locus YNL271C, strain bni1, active compounds read low 0.985 | S. cerevisiae deletion strains, locus YNL298W, strain CLA4, active compounds read low 0.989 | S. cerevisiae deletion strains, locus YNL307C, strain MCK1, active compounds read low 0.989 | S. cerevisiae deletion strains, locus YNL322C, strain KRE1 (second series), active compounds read low 1.01 | S. cerevisiae deletion strains, locus YNL322C, strain KRE1, active compounds read low 1 | S. cerevisiae deletion strains, locus YNR049C, strain mso1, active compounds read low 1.01 | S. cerevisiae deletion strains, locus YNR052C, strain pop2, active compounds read low 0.997 | S. cerevisiae deletion strains, locus YOL012C, strain htz1 1.18 | S. cerevisiae deletion strains, locus YOL147C, strain pex11, active compounds read low 0.979 | S. cerevisiae deletion strains, locus YOR001W, strain rrp6, active compounds read low 0.973 | S. cerevisiae deletion strains, locus YOR061W, strain CKA2, active compounds read low 0.995 | S. cerevisiae deletion strains, locus YOR069W, strain VPS5, active compounds read low 0.989 | S. cerevisiae deletion strains, locus YOR070C, strain gyp1, active compounds read low 1 | S. cerevisiae deletion strains, locus YOR080W, strain dia2, active compounds read low 1.02 | S. cerevisiae deletion strains, locus YOR083W, strain WHI5, active compounds read low 1.02 | S. cerevisiae deletion strains, locus YOR106W, strain vam3, active compounds read low 1.05 | S. cerevisiae deletion strains, locus YOR136W, strain idh2, active compounds read low 0.975 | S. cerevisiae deletion strains, locus YOR144C, strain elg1, active compounds read low 0.984 | S. cerevisiae deletion strains, locus YOR184W, strain ser1, active compounds read low 1.01 | S. cerevisiae deletion strains, locus YOR231W, strain MKK1, active compounds read low 0.974 | S. cerevisiae deletion strains, locus YOR265W, strain rbl2, active compounds read low 1 | S. cerevisiae deletion strains, locus YOR270C, strain vph1, active compounds read low 1.02 | S. cerevisiae deletion strains, locus YOR290C, strain snf2, active compounds read low 1.04 | S. cerevisiae deletion strains, locus YOR316C, strain cot1, active compounds read low 0.984 | S. cerevisiae deletion strains, locus YPL051W, strain arl3, active compounds read low 1.01 | S. cerevisiae deletion strains, locus YPL078C, strain atp4, active compounds read low 1.01 | S. cerevisiae deletion strains, locus YPL106C, strain sse1, active compounds read low 1.03 | S. cerevisiae deletion strains, locus YPL240C, strain hsp82, active compounds read low 1.02 | S. cerevisiae deletion strains, locus YPL241C, strain CIN2, active compounds read low 0.996 | S. cerevisiae deletion strains, locus YPL256C, strain CLN2, active compounds read low 1 | S. cerevisiae deletion strains, locus YPR119W, strain clb2, active compounds read low 0.996 | S. cerevisiae deletion strains, locus YPR141C, strain kar3, active compounds read low 0.974 | S. cerevisiae deletion strains, locus YPR163C, strain tif3, active compounds read low 0.996 | S. cerevisiae deletion strains, locus YPR167C, strain met16, active compounds read low 0.989 | S. cerevisiae deletion strains, strain wtn01, active compounds read low 1.01 | S. cerevisiae strains, strain wild type, active compounds read low 1
